Test results: PubChem BioAssay (NCATS)
Where “and” joins values, the source holds several entries; their conditions need not be identical. Equal entries are not always repeated. Inconclusive results are not listed. Calls of active or inactive are those of the source. Calls follow the shape of the dose curve; as a rule, active = well fitted curve in the direction sought with a large enough effect; inconclusive = small, poorly fitted or top-dose-only effect, or another doubt; inactive = no such curve, though single readings can be large; an effect the other way counts as inactive or inconclusive.

Columns and labels:
[1] = Viability qHTS for spleen associated tyrosine kinase inhibitor (SYKi) naive MV4-11 cells (AID 1963823); also: nearly all actives have a fitted effect of over 40% in size
Method in brief: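 qHTS, SYK inhibitor-naive MV4-11; 500 cells/well; 72 hr compound exposure, 37 C; CellTiter-Glo added, 10 min RT; luminescence read.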

[2] = Quantitative highthroughput screen to assess conditional lethalithy of NOMO1 cells grown in RPMI1640 with untreated serum (RPMI+s) (AID 1963876); also: nearly all actives have a fitted effect of over 35% in size;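 as to Viability: 100% = DMSO wells and 0% = empty wells without cells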
Method in brief: (§1)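 Each medium arm—HPLM with 10% dialyzed FBS, or RPMI1640 with 5 mM glucose and 10% untreated or dialyzed FBS—was screened against an 11-point, 3-fold compound titration for 48 h at 37 °C, with CellTiter-Glo luminescence as endpoint.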

[3] = Quantitative highthroughput screen to assess conditional lethalithy of NOMO1 cells grown in RPMI1640 with dialyzed fetal bovine serum (RPMI+ds) (AID 1963877); also: nearly all actives have a fitted effect of over 30% in size;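 as to Viability: series mostly up to about 46 µM; 100% = DMSO control wells and 0% = empty wells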
Method in brief: as §1

[4] = Quantitative highthroughput screen to assess conditional lethalithy of P12 Ichikawa cells grown in Human Plasma-Like Medium with dialyzed fetal bovine serum (HPLM+ds) (AID 1963879); conditions: Potency: viability; also: nearly all actives have a fitted effect of over 35% in size; as to Viability: series mostly up to about 46 µM
Method in brief: as §1

[5] = Quantitative highthroughput screen to assess conditional lethalithy of P12 Ichikawa cells grown in RPMI1640 with dialyzed fetal bovine serum (RPMI+ds) (AID 1963880); conditions: Potency: P12-Ichikawa viability; also: nearly all actives have a fitted effect of over 35% in size;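 as to Viability: 100% = DMSO wells and 0% = empty wells on each plate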
Method in brief: as §1

[6] = Quantitative highthroughput screen to assess conditional lethalithy of SEM cells grown in Human Plasma-Like Medium with dialyzed fetal bovine serum (HPLM+ds) (AID 1963882); also: nearly all actives have a fitted effect of over 35% in size; as to Viability: series mostly up to about 46 µM
Method in brief: as §1

[7] = Cellular viability qHTS for adrenocortical cancer (ACC) cell line SW-13 (AID 1963989); conditions: SW-13 ACC cells viability, CellTiter-Glo, 48 h; activity (max response): stronger effect = lower value; also: nearly all actives have a fitted effect of over 65% in size;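 as to activity (max response): cells grown in serum-free medium with ITS supplement; % is scaled to controls: 0 for no effect and ±100 for the full control effect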
Method in brief: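 Viability was read as CellTiter-Glo luminescence after 48 h compound treatment (up to 46 uM final) of SW-13 cells grown serum-free; titration curves were fit with a four-parameter logistic model to give IC50 and efficacy.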

[8] = Cellular viability qHTS for adrenocortical cancer (ACC) cell line NCI-H295R (AID 1963990); also: nearly all actives have a fitted effect of over 60% in size
Method in brief: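 CellTiter-Glo ATP luminescence, read 48 h after compound addition, measured viability of NCI-H295R adrenocortical cells grown serum-free with ITS. Final concentrations spanned up to 46 uM. Data normalized to DMSO and doxorubicin, fitted for IC50 and maximal response.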

[9] = Quantitative highthroughput screen to assess conditional lethalithy of P12 Ichikawa cells grown in RPMI1640 with untreated serum (RPMI+s) (AID 1963881); conditions: Potency: viability; also: nearly all actives have a fitted effect of over 35% in size;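 as to Viability: series mostly up to about 46 µM; 100% = DMSO wells and 0% = empty wells without cells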
Method in brief: as §1

[10] = Quantitative highthroughput screen to assess conditional lethalithy of SEM cells grown in RPMI1640 with unreated serum (RPMI+s) (AID 1963883); also: nearly all actives have a fitted effect of over 35% in size;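 as to Viability: 100% = DMSO wells and 0% = empty wells without cells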
Method in brief: as §1

[11] = Quantitative highthroughput screen to assess conditional lethalithy of SEM cells grown in RPMI1640 with dialyzed fetal bovine serum (RPMI+ds) (AID 1963884); also: nearly all actives have a fitted effect of over 35% in size;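 as to Viability: series mostly up to about 46 µM; 100% = DMSO control wells and 0% = empty wells without cells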
Method in brief: as §1

[12] = Quantitative highthroughput screen to assess conditional lethalithy of NOMO1 cells grown in Human Plasma-Like Medium with dialyzed fetal bovine serum (HPLM+ds) (AID 1963878); also: nearly all actives have a fitted effect of over 35% in size
Method in brief: as §1
Potency is read from the fitted curve at half-maximal effect.

CCCCN(CCCC)C(=O)CN1C[C@H](c2ccc3c(c2)OCO3)[C@@H](C(=O)O)[C@@H]1c1ccc(OC)cc1
active: Potency [1] 16.6 µM | Potency [6] 2090 nM
inactive: Potency [2] | Potency [3] | Potency [4] | Potency [5] | activity (max response) [7] -6% | Potency [8]

O=C(O)CCC=CCC[C@@H]1[C@H](N2CCCCC2)[C@@H](O)C[C@@H]1OCc1ccc(-c2ccccc2)cc1
inactive: Potency [1] | Potency [3] | Potency [4] | Potency [5] | Potency [9] | Potency [10] | Potency [11] | activity (max response) [7] -17.1% | Potency [8]

CC1(C)CCC(CN2CCN(c3ccc(C(=O)NS(=O)(=O)c4ccc(NCC5CCOCC5)c([N+](=O)[O-])c4)c(Oc4cnc5[nH]ccc5c4)c3)CC2)=C(c2ccc(Cl)cc2)C1
inactive: activity (max response) [7] -2.3% | Potency [8]
active: Potency [1] 0.105 µM | Potency [3] 105 nM | Potency [6] 33.2 nM | Potency [11] 26.4 nM

O=C1CCCC(=O)C1C(=O)c1ccc(C(F)(F)F)cc1[N+](=O)[O-]
inactive: Potency [1] | Potency [2] | Potency [3] | Potency [4] | Potency [5] | Potency [9] | Potency [6] | Potency [10] | Potency [11] | activity (max response) [7] 6.97% | Potency [8]

COc1cc2c(cc1OC)[C@@H]1C(=O)c3ccc4c(c3O[C@@H]1CO2)C=CC(C)(C)O4
active: Potency [1] 103 nM and 93.4 nM | Potency [2] 23500 nM | Potency [12] 20900 nM | Potency [4] 18700 nM | Potency [5] 18700 nM | Potency [9] 6620 nM | Potency [10] 2640 nM | Potency [11] 16600 nM | Potency [7] 178 nM | Potency [8] 20000 nM

CC(C)(C)OC(=O)Nc1ccc(-c2cc(C(=O)NCCCCCCC(=O)NO)no2)cc1
active: Potency [1] 1.48 µM | Potency [2] 8330 nM | Potency [12] 8330 nM | Potency [4] 2640 nM | Potency [5] 1050 nM | Potency [9] 2350 nM | Potency [6] 3720 nM | Potency [11] 1320 nM | Potency [7] 15800 nM | Potency [8] 2820 nM

C[C@H]1COc2c(N3CCN(C)CC3)c(F)cc3c(=O)c(C(=O)O)cn1c23
active: Potency [3] 23500 nM | Potency [4] 8330 nM | Potency [9] 4180 nM | Potency [10] 13200 nM | Potency [11] 1320 nM
inactive: Potency [1] | activity (max response) [7] 6.21%

COc1cc2c(N3CCN(C(=O)Nc4ccc(OC(C)C)cc4)CC3)ncnc2cc1OCCCN1CCCCC1
active: Potency [1] 231 nM and 235 nM | Potency [3] 8330 nM | Potency [5] 8330 nM | Potency [10] 469 nM | Potency [11] 132 nM
inactive: Potency [8]

Cc1cnc(-c2cc(N3CCN(C(=O)CCS(C)(=O)=O)CC3)ncc2Cl)c(C)c1
inactive: Potency [1] | Potency [2] | Potency [3] | Potency [4] | Potency [5] | Potency [6] | Potency [10] | Potency [11] | activity (max response) [7] -0.258% | Potency [8]

O=C1NC(=O)C(c2cnc3ccccn23)=C1c1cn2c3c(cc(F)cc13)CN(C(=O)N1CCCCC1)CC2
active: Potency [1] 231 nM and 833 nM | Potency [4] 588 nM | Potency [5] 5880 nM | Potency [9] 166 nM | Potency [6] 20.9 nM | Potency [10] 18.6 nM | Potency [11] 16.6 nM | Potency [8] 25100 nM
inactive: Potency [2] | Potency [3]

CC[C@@H]1C(=O)N(C)c2cnc(Nc3ccc(C(=O)NC4CCC(N5CCN(CC6CC6)CC5)CC4)cc3OC)nc2N1C(C)C (some centres not stated)
active: Potency [1] 0.0206 µM | Potency [2] 93.5 nM | Potency [4] 33.2 nM | Potency [9] 74.3 nM | Potency [6] 29.6 nM | Potency [10] 83.3 nM | Potency [11] 59 nM | Potency [7] 50.1 nM | Potency [8] 1410 nM

Oc1ccc(OCc2ccccc2)cc1
active: Potency [1] 5.9 µM | Potency [3] 18700 nM | Potency [4] 7430 nM | Potency [9] 3720 nM
inactive: Potency [2] | activity (max response) [7] 12.2% | Potency [8]

CCC(=O)O[C@]1(C(=O)SCF)[C@H](C)C[C@H]2[C@@H]3C[C@H](F)C4=CC(=O)C=C[C@]4(C)[C@@]3(F)[C@@H](O)C[C@@]21C
active: Potency [1] 3.3 nM and 8.3 nM
inactive: Potency [2] | activity (max response) [7] 0.482% and -2.88% | Potency [8]

COc1ccc(C2(C#N)CCC(C(=O)O)CC2)cc1OC1CCCC1 (configuration not stated)
inactive: Potency [1] | Potency [2] | Potency [3] | Potency [5] | Potency [9] | Potency [10] | Potency [11] | activity (max response) [7] 2.89% | Potency [8]

CC(C(=O)O)c1ccc(-c2ccccc2)c(F)c1 (configuration not stated)
inactive: Potency [1] | Potency [2] | Potency [3] | activity (max response) [7] -8.73% | Potency [8]
active: Potency [6] 14800 nM
